Screening results (PubChem)
PI5P4Ka inh: PI5P4K alpha (human) kinase inhibition; PI5P4Kalpha enzyme, ADP-Glo luminescence, 60 min; stronger effect = lower value; 1.2% of 330,000 active; max response, %; AID 652105; P48426; active means max response of -50% or lower; inconclusive means between -30% and -50%; inactive means -30% or higher; further: value at the top dose of about 77 µM; on the % scale 0 is the no-effect control and ±100 the full control effect
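qHTS, 1536-well: enzyme/substrate mix, compound by pin tool, 5 microM ATP final; RT 60 min; ADP-Glo reagents 1 (45 min) then 2 (30 min); luminescence.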
BAZ2B block: BAZ2B (human) inhibition; AID 504333; 4.4% of 360,000 active; Potency, µM (series often up to 114 µM), for inactives: at the top dose activity change, negative = inhibition, most hits filed as inhibitors; Q9UIF8; AlphaScreen BAZ2B-H3K14Ac peptide displacement; further: potency means the concentration at half of the fitted maximal effect; on the % scale 0 is the no-effect control and ±100 the full control effect; nearly all actives have a fitted effect of over 60% in size
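AlphaScreen displacement of biotin-H3(5-23)K14Ac peptide (50 nM final) from BAZ2B (50 nM final) in PBS pH 7.4, 0.01% Tween-20; complex preformed 30 min RT, then compounds (top 110 uM) 30 min RT, beads 20 min dark.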
L3MBTL1 inh: inhibitors of human L3MBTL1 | AID 485360 | Potency, µM (titrated, usually from 57.1 µM), for inactives: at the highest dose activity, negative = inhibition, hits mostly inhibitors | 0.66% of 230,000 active | Q9Y468 | AlphaScreen L3MBTL1–H3K9me1 peptide binding; further: potency means the concentration at half of the fitted maximal effect; on the % scale 0 is the no-effect control and ±100 the full control effect; nearly all actives have a fitted effect of over 60% in size
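First, the protein-peptide complex forms for 30 min at room temperature (L3MBTL1 50 nM, biotinylated H3K9me1 peptide 75 nM). Next, compounds are pin-transferred and incubated 30 min. Finally, AlphaScreen beads are added and read after 30 min.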
HP1b binding inh: blocks HP1-beta chromodomain binding to methylated histone tails; 0.56% of 390,000 active; P83916; Potency, µM (titrated, usually from 114 µM), without a hit: at the highest dose activity change, negative = inhibition, actives largely listed as inhibitors; AlphaScreen HP1-beta / biotin-H3K9me3 peptide binding; further: potency means the concentration at half of the fitted maximal effect; nearly all actives have a fitted effect of over 70% in size
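Compound inhibition of the preformed complex between 50 nM HP1-beta and 50 nM biotinylated H3K9me3 peptide was read by AlphaScreen. Buffer was PBS pH 7.4 with 0.01% Tween-20. Incubations ran 30 min at room temperature, with 10 ug/mL donor/acceptor beads.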
JMJD2A Tudor: inhibitors of human JMJD2A Tudor domain. O75164. AlphaScreen JMJD2A-Tudor / H3K4me3 peptide binding. Potency, µM (titrated, usually from 114 µM), inactives show at the highest dose activity change, negative = inhibition, most hits filed as inhibitors. 4.4% of 390,000 active; further: potency means the concentration at half of the fitted maximal effect; on the % scale 0 is the no-effect control and ±100 the full control effect; nearly all actives have a fitted effect of over 50% in size
JMJD2E inh: inhibitors of human JMJD2E histone demethylase; B2RXH2; JMJD2E catalytic domain, FDH-coupled NADH fluorescence (FDH is formaldehyde dehydrogenase); Potency, µM (top dose mostly 57.1 µM), without a hit: at the highest dose activity change, negative = inhibition, most hits filed as inhibitors; 1.6% of 230,000 active; AID 2147; active means well fitted inhibition curve with a large enough effect, not every such curve was filed as active; inconclusive means small, poorly fitted or top-dose-only effect, or another doubt; inactive means no such curve, though single readings can be large or run the other way;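 further: potency means the concentration at half of the fitted maximal effect; 0% = wells with enzyme and -100% = buffer wells without enzyme; nearly all actives have a fitted effect of over 50% in size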
An asterisk follows results filed as active; i = inactive; ? = inconclusive; / = not tested or not shown; [ ] = another dose, or the depositor's remark. Hits are enriched below; roughly 5.7% of the tested compounds scored in any of these assays. Unless noted, the call rests on the fitted dose curve; in most records, active means well fitted inhibition curve with a large enough effect; inconclusive means small, poorly fitted or top-dose-only effect; inactive means no such curve, though single readings can be large or run the other way.

SMILES	PI5P4Ka inh	BAZ2B block	L3MBTL1 inh	HP1b binding inh	JMJD2A Tudor	JMJD2E inh
C#CCOCCOCCOCCNc1nc(N2CCOCC2)nc(N2CCN(C(=O)[C@H](CCC(=O)O)n3cc(C(N)Cc4ccc(O)cc4)nn3)CC2)n1 (stereo partly specified)	-3	-30%	-4%	19%	89µM*	1%
COc1ccc(-n2nc(C(=O)NCCCN3CCOCC3)c3ccccc3c2=O)c(OC)c1	-14	-24%	/	9%	56µM*	/
O=C1CCN(C(=O)Nc2cccc(Cl)c2)N1	-1	-11%	0%	2%	20µM*	9%
O=C(Nc1ccc(NC(=O)c2cc([N+](=O)[O-])ccc2N2CCOCC2)cc1)c1cccs1	-2	-27%	-2%	19%	-22%	-1%
O=C(Nc1cc([N+](=O)[O-])ccc1O)c1ccc2c(c1)C(=O)N(Cc1ccco1)C2=O	?	-1%	/	-6%	?	/
Cc1nc(SCC(=O)Nc2ccc(Cl)cc2[N+](=O)[O-])nc(C)c1C	-6	45µM*	-13%	?	?	1%
CN(C)S(=O)(=O)c1cccc(C(=O)OCC(=O)Nc2ccccc2OC(F)F)c1	-3	6%	2%	?	79µM*	-3%
CCOC(=O)c1nn(-c2ccccc2)c(=O)c2c(NC(C)=O)scc12	-4	/	/	23%	-11%	11%
Cc1ccc(/C(O)=C2\C(=O)C(=O)N(C)C2c2ccc(Br)cc2)cc1 (stereo unspecified)	2	3%	4%	10%	-20%	/
CN1CCN(C(c2ccccn2)c2cc(Cl)c3cccnc3c2O)CC1 (stereo unspecified)	?	11µM*	14µM*	11µM*	18µM*	25µM*
CCOC(=O)c1ccc(Nc2nc3nonc3nc2Nc2cccc(C)c2C)cc1	/	22µM*	/	-1%	?	/
O=C(O)C1(Nc2ccccc2)CCCC1	-4	/	/	-18%	-1%	/
O=C(NCc1ccccc1CN1CCCC1)C1CCN(C(=O)c2ccc(F)cc2)CC1	-2	2%	6%	42%	3%	/
COc1cccc(CNC(=O)CC(c2ccc(F)cc2)N2Cc3ccccc3C2=O)c1 (stereo unspecified)	/	-37%	/	12%	-7%	/
CCOC(=O)c1nnn(CC(=O)N2N=C(c3ccc(Cl)cc3)CC2c2ccc(OC)cc2)c1C(=O)OCC (stereo unspecified)	1	-2%	-6%	22%	-30%	32µM*
Cc1cc(C(=O)N/N=C/c2ccc(Cl)c([N+](=O)[O-])c2)c(C)n1-c1ccc(F)cc1	9	-11%	-2%	19%	-26%[57.1 µM]	22µM*
O=C(COC(=O)c1cnccn1)Nc1c(Cl)cc(Cl)cc1Cl	-11	8%	4%	45%	-7%	/
CC1=C(C(=O)Nc2cc(C(=O)NCCCOC(C)C)ccc2C)SCCO1	14	7%	/	16%	1%	/
Cc1c(Cl)cccc1NC(=O)Cn1cc2c(n1)CCCC2	/	-1%	/	2%	-14%	/
O=C(NC1CCCCC1)C(c1ccc(F)cc1)N(Cc1ccco1)C(=O)CN1C(=O)c2ccccc2S1(=O)=O (stereo unspecified)	-7	-2%	9%	4%	-5%	-1%
COc1ccc(/C=N/Nc2ccccc2C(=O)O)cc1Cn1cc([N+](=O)[O-])cn1	?	50µM*	-27%	-15%	?	?
CCCCc1c(CCC)c(=N)c2ccccc2n1C	-1	-4%[57.1 µM]	9%	35%	89µM*	?
CC(C)NC(=O)C1C(c2ccccc2)=Nc2ccccc2N1C(=O)c1ccc(C(F)(F)F)cc1 (stereo unspecified)	-6	/	/	/	/	/
COc1cc(NC(=O)c2c3c(nc4ccccc24)CCC3)cc(OC)c1	-2	-20%	-7%	?	6%	-3%
Cc1cc(/C=N/O)c(C)n1-c1ccc(Br)cc1	4	45µM*	-15%	?	?	-2%
SMILES	PI5P4Ka inh	BAZ2B block	L3MBTL1 inh	HP1b binding inh	JMJD2A Tudor	JMJD2E inh
O=C(N/N=C/c1cccs1)c1[nH]ncc1Br	-7	-20%	/	49%	-7%	/
CCOC(=O)CCc1cc(F)c(S(=O)(=O)N2CCN(S(=O)(=O)c3ccc4c(c3)OCCO4)CC2)cc1F	/	/	/	/	-15%	/
CCOc1ccc(Br)cc1CNCCN1CCOCC1	12	-6%	-2%	18%	-25%	1%
COc1ccc(Nc2nc(N)nc(CSc3nc4cc(OC)ccc4s3)n2)cc1	/	?	/	-19%	?	/
Cc1ccc(S(=O)(=O)NC(C(=O)Oc2ccc3c(C(F)(F)F)cc(=O)oc3c2)c2ccccc2)cc1 (stereo unspecified)	-5	3%	10%	39%	-9%	32µM*
COc1cccc(C2C(C#N)=C(NC(=O)NCc3ccccc3)Oc3ccc4ccccc4c32)c1 (stereo unspecified)	/	/	/	/	-10%	/
O=[N+]([O-])c1cccc(N=Cc2sc3ccccc3c2O)c1	/	?	-16%	/	/	28µM*
CN(CCNC(=O)c1ccc(/C=N/O)nc1)Cc1ccccc1	-7	?	-8%	4%	8.9µM*	2%
COc1ccc2nc(NC(=S)N(C)C)sc2c1	?	?	/	?	25µM*	-4%
CNC(=O)c1[nH]cnc1C(=O)Nc1ccc(OC)cc1	-1	79µM*	/	17%	-17%	-8%
O=C(O)/C=C/c1cn(-c2ccccc2)nc1-c1ccc(-c2ccc([N+](=O)[O-])cc2)o1	-60*	50µM*	-9%	?	45µM*	-3%
COc1ccc(OC)c(N2C(=O)c3cccnc3C2=O)c1	1	79µM*	-11%	50%	-32%	/
CCC(C)(C)NC(=O)Cn1c(=O)ccc2cc(S(=O)(=O)N3CCC(C)CC3)ccc21	/	4%	/	21%[57 µM]	-26%	/
O=C(O)c1ccc(S(=O)(=O)N(CCc2ccccc2)Cc2ccc(Cl)cc2)cc1	13	?	-4%	33%	-14%	/
Cc1ccc(NC(=O)CN2C(=O)c3ccccc3C2=O)c(C)c1	3	-4%	-1%	23%	-7%	/
O=C(CN(Cc1ccccc1)C(=O)CNS(=O)(=O)c1ccccc1)NCc1ccco1	-10	-4%	/	-1%	79µM*	/
COc1cccc(-c2cc(NC=O)c3ncc(-c4ccc(C(C)=O)cc4)n3c2)c1	-68*	/	/	/	/	/
COc1ccc(/C=N/Nc2snc(SC)c2C#N)cc1OC	-1	45µM*	-23%	-33%	?	i
COc1ccc(OC)c(NC(=O)C2CCN(Cc3cnn(-c4ccccc4)c3-n3cccc3)CC2)c1	2	?	/	?	50µM*	1%
CCCCNC(=S)NCc1ccc2[nH]c(C)cc2c1	-1	?	-3%	-19%	?	-5%
CN(Cc1ccco1)C(=O)CC[C@H]1O[C@@H](n2ccc(=O)[nH]c2=O)[C@H](O)[C@@H]1O	-6	/	/	/	/	/
CCOC(=O)/C(C#N)=C/c1ccc(-c2ccc(C)cc2)o1	/	-30%	/	10%	9%	/
Cc1ccc(-n2nc(C(=O)N3CCN(c4cccc(C(F)(F)F)c4)CC3)c3c4ccccc4n(C)c3c2=O)cc1	/	/	/	26%	-11%	/
